The record followed here is PubChem BioAssay AID686940 (The Scripps Research Institute Molecular Screening Center, 2013).

About 2,600 (0.7%) of roughly 370,000 compounds were called active. The full list was thinned out, with actives kept by preference. Unmarked numbers belong to inactive results.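 The calls were made as follows: active = inhibition above a per-plate cutoff, mean inhibition of test wells between control levels plus 3 SD (cut at about 38% in these data); inactive = the rest.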

Sequence of COUP transcription factor 2 (Homo sapiens) (P24468 whole entry, looked up): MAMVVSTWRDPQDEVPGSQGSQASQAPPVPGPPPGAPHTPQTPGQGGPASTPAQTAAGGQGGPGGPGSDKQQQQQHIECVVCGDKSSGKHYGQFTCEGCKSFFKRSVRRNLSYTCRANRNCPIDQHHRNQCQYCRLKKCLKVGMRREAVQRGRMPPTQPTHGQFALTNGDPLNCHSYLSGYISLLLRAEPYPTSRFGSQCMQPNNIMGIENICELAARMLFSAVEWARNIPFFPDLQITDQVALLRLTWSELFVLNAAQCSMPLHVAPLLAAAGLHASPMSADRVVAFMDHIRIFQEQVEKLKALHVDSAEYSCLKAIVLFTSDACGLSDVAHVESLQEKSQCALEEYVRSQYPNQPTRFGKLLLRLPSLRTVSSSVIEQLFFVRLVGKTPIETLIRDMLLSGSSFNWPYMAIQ

The test has as its target COUP transcription factor 2 (Homo sapiens) (UniProt P24468). Description: NR2F2 transcriptional activity inhibitors, primary screen, cell-based, luciferase reporter, HEK293T, luminescence (AID 686940).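 Also: cells cotransfected with COUP-TFII expression vector driving the NGFI-A reporter; 0% = median of COUP-TF2 test wells and 100% = reporter-only cells.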 The settings on record: HEK293T NGFI-A luciferase reporter, at 8.6 µM, hits give high values.
Consider `O=C(c1cc(C(=O)N2CCN(c3ccc(F)cc3)CC2)cc([N+](=O)[O-])c1)N1CCN(c2ccc(F)cc2)CC1`, for which the inhibition is 58.1% (active).

Consider `O=C(CCc1ccccc1)NCCc1cccs1`, for which the inhibition was -20.7%.

Take `COC(=O)[C@]12C[C@H](CC(=O)NCc3ccccc3)C(=O)N(CCc3ccc(OC)c(OC)c3)C1=C[C@H](C(C)(C)C)O[C@@H]2C`: the inhibition was 10.6%.

As to `CN(Cc1cccnc1)C(=O)c1cc(COc2ccc3ncccc3c2)on1`, the inhibition is 64.7% (active).

With `O=C(C1CCCN1S(=O)(=O)c1ccccc1)N1CCc2ccccc2C1` (centres undefined), the inhibition was 7.01%.

As to `Cc1ccc(N2CC(C(=O)Nc3ccc(S(=O)(=O)N4CCCC4)cc3)CC2=O)cc1C` (centres undefined), the inhibition is -1.2%.

Turning to `CC(C)N1CCCCC(NC(=O)c2ccc3ccccc3c2)C1=O` (centres undefined), the inhibition is -8.52%.

Regarding `COc1ccccc1CNc1nc(Nc2ccccc2Cl)c2sccc2n1`, the inhibition was 60.3% (active).

In the case of `Cc1ccc(-c2cn3cc(C)ccc3n2)cc1`, the inhibition was 73% (active).

For the compound `CN(C(=O)c1cccc(NC(=O)Cc2cccc([N+](=O)[O-])c2)c1)C1CCCCC1`, the inhibition was 38.2% (active).

Take `CSc1nccc(NC(=O)c2ccc(C(C)(C)C)cc2)n1`: the inhibition is 64.5% (active).

Take `COc1cc(/C=C/C(=O)N2CCc3ccccc3C2)cc(OC)c1OC`: the inhibition is -52.5%.

`COc1ccc(N2CCN(CCNS(=O)(=O)c3ccc([N+](=O)[O-])cc3)CC2)cc1`: the inhibition was 15.2%.

As for `Cc1ccc(C(=O)C2CCN(CC(=O)NCCC(C)C)CC2)cc1`, the inhibition is 6.65%.

With `CCOC(=O)[C@]12CCCCC/C=C\1N(Cc1ccc(OC)cc1)C(=O)[C@H]2CC(=O)NCc1ccc(C)o1`, the inhibition was -9.71%.

Turning to `CC(=O)OCCN1CCCC12CCC(c1ccccc1)CC2` (centres undefined), the inhibition is -6.1%.

For `C[C@H](C(=O)N(C)c1ccccc1)[C@@H](O)c1ccc(Cl)cc1`, the inhibition is -16.9%.

As for `O=C1Nc2ccccc2OC1CC(=O)N1CCCCCCC1` (centres undefined), the inhibition was 18.8%.

For the compound `CC(C)(C)OC(=O)NCc1cc(F)ccc1/C=C/S(=O)(=O)NCCc1ccccc1`, the inhibition was 9.33%.

Regarding `NS(=O)(=O)c1ccc(CCNC(=O)CNC(=O)Cc2ccccc2)cc1`, the inhibition is 10.1%.

For `Cc1nn(C(C)C(=O)NCCC2=CCCCC2)c(=O)c2nn(-c3ccccc3)c(C)c12` (centres undefined), the inhibition is -2%.

For `Cc1ccc(NC(=S)NNC(=O)CSc2nnc(SCc3ccccc3Cl)s2)cc1`, the inhibition is 9.26%.

For `CC(C)Nc1nc(NCCOc2ccccc2Cl)c2sccc2n1`, the inhibition was 19.2%.

For the compound `O=C(Nc1nnc([C@H]2C[C@H](O)[C@@H](CO)O2)s1)c1cccc(Cl)c1`, the inhibition was 7.36%.

Regarding `C#CCCN([C@H](C(=O)OC)C(C)C)S(=O)(=O)c1ccc(F)cc1Br`, the inhibition is 17.9%.

On to `O=S1(=O)c2ccc(Br)cc2OC[C@@H](Cc2ccccc2)N1Cc1cn(Cc2ccco2)nn1`, for which the inhibition was 8.82%.

Turning to `COCC1CCCCN1C(=O)c1cc(COc2ccc(C)c(C)c2)on1` (centres undefined), the inhibition was -30%.

With `CCOC(=O)c1cccc(NC(=O)CN(C)S(=O)(=O)c2ccc(-c3cocn3)s2)c1`, the inhibition was -17.4%.

As for `C=CCOC/C=C/C#CCN(CC=C)Cc1ccc(OC)cc1OC`, the inhibition was -4.38%.

Consider `O=C(NC(Nc1nc2ccc([N+](=O)[O-])cc2s1)(C(F)(F)F)C(F)(F)F)c1ccccc1`, for which the inhibition is 74.1% (active).

Regarding `Cc1cc(C(=O)COC(=O)C2CC2)c(C)n1-c1ccc(F)cc1`, the inhibition is 56.4% (active).

For `Cc1ccc(C)c(NC(=O)CCS(=O)(=O)c2ccccc2)c1`, the inhibition is -5.81%.

Take `Cn1c(Cc2cccc3ccccc23)nnc1SCC(=O)N1CCN(c2cccc(Cl)c2)CC1`: the inhibition is 42.6% (active).

Turning to `CN(Cc1cccs1)C(=O)CN1C(=O)c2ccccc2S1(=O)=O`, the inhibition is -15.9%.

Consider `Cc1ccc(S(=O)(=O)N2CCC3(CC2)OCCO3)c(C)c1`, for which the inhibition was 0.83%.

Consider `COc1ccc(CN2C/C(=C/c3ccccc3)N3C(=O)C[C@@H](c4ccccc4)N=C23)c(OC)c1`, for which the inhibition was 4.08%.

In the case of `CN(CCO)c1cccc2c1S(=O)(=O)N(Cc1cn(Cc3ccc(C(F)(F)F)cc3)nn1)Cc1ccccc1O2`, the inhibition was -35.7%.

For the compound `C=C(C)C1CC23C(=O)C4(C(=O)c5ccccc5)C[C@@]5(C)CCC(CC2C1(C)C)(C4=O)C35OC` (some centres undefined), the inhibition is -4.41%.

Regarding `Cc1cc(C)n2ncc(C(=O)Nc3ccc4c(c3)OCCO4)c2n1`, the inhibition was -31.2%.

On to `COc1cccc(CNC(=O)C2CCCN(c3nc4ccccc4o3)C2)c1OC` (centres undefined), for which the inhibition is -7.71%.

On to `COC(=O)C1CN(CC(C)C)CCS(=O)(=O)N1Cc1ccc(C)cc1` (centres undefined), for which the inhibition was 0.94%.

Consider `COC(=O)C1CN(CC(C)C)CCS(=O)(=O)N1Cc1ccc(F)cc1` (centres undefined), for which the inhibition was 6.54%.

As to `COC(=O)C1CN(CCc2ccccc2)CCS(=O)(=O)N1Cc1ccc(F)cc1` (centres undefined), the inhibition is 3.48%.

As to `COc1ccc(OC)c(CNC(=O)Cn2nc(C)c3c(C)n(-c4ccc(C)cc4)nc3c2=O)c1`, the inhibition was 39.4% (active).

With `Clc1ncn(CCOc2ccccc2)c1Cl`, the inhibition is 6.16%.

Regarding `O=C1NC[C@@H](Cc2ccc(O)cc2)N(CCc2cccc(F)c2)C1=O`, the inhibition is 48.2% (active).

`CCOC(=O)C1C(=O)C=C(c2ccc(OC)cc2)CC1c1ccco1` (centres undefined): the inhibition is -3.88%.

Take `CCN(CC)C(=O)CC[C@@H]1CC[C@]2(CCCN(S(=O)(=O)C3CCCCC3)C2)O1`: the inhibition was 10.7%.

For the compound `COCCn1c(C)cc(C(=O)COC(=O)CNC(=O)c2ccco2)c1C`, the inhibition is -5.61%.

For `CCc1ccccc1NC(=O)c1cc(-c2ccc3c(c2)OCO3)on1`, the inhibition was -0.24%.

`O=C(CCS(=O)(=O)c1ccccc1)Nc1ccc(Cl)c(Cl)c1`: the inhibition is -30.7%.

Turning to `Cc1nc(CNc2ncnc3ccc(-c4ccc5c(c4)OCO5)cc23)cs1`, the inhibition is 10.5%.

Take `CCOC(=O)c1ccc(NC(=O)Cn2cnc3cc(C)c(C)cc32)cc1`: the inhibition is 59.5% (active).

`Cc1ccc(-n2c(SCC(=O)N3c4ccccc4Sc4ccccc43)nnc2-c2ccncc2)cc1`: the inhibition is 6.33%.

`CCC(=O)OCCCN1C(=O)CCC12CCC(c1ccccc1)CC2` (centres undefined): the inhibition was -6.04%.

In the case of `COc1ccc(C(=O)Nc2ccccc2C(=O)N/N=C/c2ccc(O)c(OC)c2)cc1`, the inhibition is 77.1% (active).

With `Cc1ccc(-n2c(SCC(=O)Nc3ccc(S(=O)(=O)Nc4nccs4)cc3)nnc2-c2ccncc2)cc1`, the inhibition was 3.85%.

On to `O=C(NC1CCCC1)C1CSCCS(=O)(=O)N1Cc1ccccc1` (centres undefined), for which the inhibition was 0.16%.

Consider `COc1cccc(-c2cc3nc(NCc4ccccc4OC)n(C)c(=O)c3s2)c1`, for which the inhibition was -9.04%.

Take `O=C(CCl)NC1CCCCN(Cc2cccc(C(F)(F)F)c2)C1=O` (centres undefined): the inhibition is 4.87%.

As to `CN1CCN(Cc2nc3cc(NC(=O)COc4ccc([N+](=O)[O-])cc4)ccc3n2C)CC1`, the inhibition was 10.4%.

Regarding `CCOC(=O)N1CCN(C(=O)C2CCN(Cc3ccc(OC)cc3OC)CC2)CC1`, the inhibition was 5.07%.

In the case of `CC(=O)Oc1ccc(C(=O)Nc2nccs2)cc1`, the inhibition was -23.1%.

With `COc1ccc(NC(=O)CCCN2C(=O)C(c3ccccc3)Oc3cccnc32)cc1` (centres undefined), the inhibition was -1.91%.

Regarding `CCc1ccc(N(CC)c2ncnc3nc[nH]c23)cc1`, the inhibition was 39.6% (active).

With `CCCOc1ccc(Cc2c(Cl)nc(SC)nc2NC)cc1`, the inhibition is 46.9% (active).

On to `COc1ccc(CNC(=O)C(C)n2nc(C)c3c(C)n(-c4ccccc4)nc3c2=O)c(OC)c1` (centres undefined), for which the inhibition was 10.4%.

On to `O=C(CC(O)(C(F)(F)F)C(F)(F)F)Nc1ccc(Cl)c(Cl)c1`, for which the inhibition was 74.9% (active).

In the case of `COC(=O)[C@]12C[C@H](CC(=O)NCc3ccccc3)C(=O)N(CCC3=CCCCC3)C1=C[C@H](C(C)C)O[C@@H]2C1CC1`, the inhibition is 2.64%.

For the compound `COc1ccc(C2CC=C(C(=O)O)C(c3ccccc3F)N2S(=O)(=O)c2ccc(C)cc2)cc1OC` (centres undefined), the inhibition is 13%.

Consider `COc1ccc(S(=O)(=O)Nc2ccc3oc(C)c(C(C)=O)c3c2)cc1`, for which the inhibition was 42.4% (active).

As to `COc1cccc(/C=C2\CC3(OC(C)=O)CCCN2C3)c1` (centres undefined), the inhibition was -14.3%.

Consider `CCN(CC)C(=O)CC[C@H]1CC[C@]2(CCCN(Cc3ccc(Cl)cc3)C2)O1`, for which the inhibition was -15.6%.

In the case of `Nc1[nH]c(/C=C2/CCCCC2n2[nH]c(=O)n(-c3ccccc3)c2=O)c(Cc2ccccc2)[n+]1Cc1ccccc1` (centres undefined), the inhibition is 10.8%.

As to `OC[C@@H]1CN(C2CCCC2)C[C@H](n2cnc3c(NC4CCC4)ncnc32)O1`, the inhibition was -25.3%.

`CCCCN1C(=O)C(=O)N(CC(=O)Nc2cccc(C(C)=O)c2)C1=O`: the inhibition was 0.73%.

In the case of `O=C(N1CCOCC1)N1CC[C@H]2[C@H](CCCN2Cc2ccc(F)cc2)C1`, the inhibition is 6.77%.

Turning to `CCCOC(=O)c1[nH]c2c(c1C)C(=O)CC(c1cc(OC)c(OC)c(OC)c1)C2` (centres undefined), the inhibition is 62.1% (active).

For the compound `O=C(c1c(F)cccc1Cl)N1CCN(S(=O)(=O)c2ccc3c(c2)OCCCO3)CC1`, the inhibition is 18%.

For the compound `C=CCN1C(=O)[C@@H](CC(=O)N2CCN(C(=O)c3ccco3)CC2)[C@]2(C(=O)OC)CCCCC=C12`, the inhibition is -0.82%.

As to `OC[C@@H]1CN(Cc2cccs2)C[C@H](n2cnc3c(Nc4ccccc4)ncnc32)O1`, the inhibition is 10.6%.

In the case of `O=C(Nc1nc2ccc(Cl)cc2s1)c1cc(-c2ccc(Cl)cc2)nc2ccccc12`, the inhibition is -23.3%.

On to `COc1ccccc1CCNC(=O)C1CCN(c2nc(C)cc(C)n2)CC1`, for which the inhibition was 1.51%.

In the case of `CN1CCN(c2ccc(NC(=O)c3ccc4c(c3)OCCO4)cc2Cl)CC1`, the inhibition is -69.1%.

Take `COC(=O)[C@]12C[C@H](CC(=O)NCCCN3CCCC3=O)C(=O)N(CCc3ccc(OC)c(OC)c3)C1=C[C@H](COCc1ccccc1)O[C@@H]2C`: the inhibition was -3.72%.

For the compound `COc1ccc(S(=O)(=O)N2CCCC(C(=O)N3CCN(C)CC3)C2)cc1C` (centres undefined), the inhibition was -0.76%.

`Cc1ccc(C2=CCN(C)C(=O)N2c2ccc(Cl)cc2)cc1`: the inhibition was -1.56%.

For the compound `C=CCOc1ccc(C(=O)Nc2ccccc2C(=O)N2CCCC2)cc1`, the inhibition was -20.6%.

Consider `COC(=O)CC1CCc2cc(C)cc(C(CC(C)C)NC(=O)[C@H](CC(C)C)NC(=O)OCc3ccccc3)c2O1` (some centres undefined), for which the inhibition was 5.51%.
